Experimental data: PubChem BioAssay AID1645851 (National Center for Advancing Translational Sciences (NCATS), 2021)
Several values for one entry are separate records, joined by “and”; a condition that tells them apart may be missing. Equal values may be shown once. Hit rate of the full screen: of about 140,000 compounds, about 1,200 (0.86%) were called active. Rule as the data show it: active = activity change below about -25%; inactive = the rest. Shown is part of a subset that was picked to be rich in actives. More than one record can exist for a structure, and the calls need not agree.
% is scaled to controls: 0 for no effect and ±100 for the full control effect.
Also: series mostly up to about 58 µM.

These molecules were tested against Inositol hexakisphosphate kinase 1 (Homo sapiens) (UniProt Q92551) (assay: Primary qHTS assay for small molecule inhibitors of Inositol hexaphosphate kinase 1 (IP6K1)). Conditions: ADP-Glo luminescence, 2 h, stronger effect = lower value.
Inositol hexakisphosphate kinase 1 (Homo sapiens), sequence (Q92551 whole entry, looked up): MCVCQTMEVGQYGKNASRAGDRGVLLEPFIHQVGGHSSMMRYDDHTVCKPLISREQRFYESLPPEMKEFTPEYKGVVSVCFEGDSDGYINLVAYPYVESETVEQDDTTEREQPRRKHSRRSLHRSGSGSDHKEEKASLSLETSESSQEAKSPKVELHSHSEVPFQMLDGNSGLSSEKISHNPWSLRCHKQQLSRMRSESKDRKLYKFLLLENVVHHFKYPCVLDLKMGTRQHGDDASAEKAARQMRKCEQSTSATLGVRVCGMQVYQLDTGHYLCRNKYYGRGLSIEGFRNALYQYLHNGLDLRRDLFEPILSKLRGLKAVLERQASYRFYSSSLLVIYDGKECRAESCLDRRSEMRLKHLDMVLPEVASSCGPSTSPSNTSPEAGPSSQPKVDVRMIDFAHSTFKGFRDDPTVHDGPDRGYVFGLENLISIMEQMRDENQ
How it was run: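 ADP-Glo luminescence measures ADP made by human IP6K1 during a 2 h RT reaction with ATP/IP6 (mix at 1.3 mM/130 uM); top library doses 57.5 and 19.1 uM final.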
In the case of O=C(NCC1CN(C(=O)c2cnccn2)CC12CCOCC2)N1CCCC1 (stereo unspecified), the activity change is reported as 5.72% (inactive). In the case of O=C1CCN(C(=O)[C@H](Cc2ccccc2)NC(=O)NC2CCCCC2)CCCOCCN1, the activity change is reported as 9.58% (inactive). Cc1oc(C(O)c2ccccc2)nc1C(=O)Nc1ccc2c(c1)CC(=O)N2 (stereo unspecified) was tested, and the activity change was 9.78% (inactive). O=c1cc(-c2cccnc2)oc2c(-c3ccccc3O)nccc12 was tested, and the activity change was -32.5% (active). Cc1ccc(NC(=O)c2cc(S(=O)(=O)NCCC3=CCCCC3)ccc2F)cc1C was tested, and the activity change was -26.3% (active). COC(=O)c1ccc(NC(=O)CCc2c(C)nc3c(c(C)nn3-c3ccc(C)cc3)c2C)cc1 was tested, and the activity change was 33% (inactive). In the case of Cc1ccc(SCC(=O)Nc2ccc3oc(-c4ccccc4C)nc3c2)cc1, the activity change is reported as 18.6% (inactive). With CCc1cccc(NC(=O)c2cnc(N3CCOCC3)c3ccccc23)c1 the activity change was -10.5% (inactive). With CCOC(=O)c1ccc(NC(=O)CCn2cnnn2)cc1 the activity change was 7.68% (inactive). COc1ccc(-c2nc(-c3ccccc3)nc3c2CN(C(=O)c2ccc(C)cc2)CC3)cc1 was tested, and the activity change was 6.25% (inactive). In the case of CCOc1ccc(C(=O)N2CCC(c3n[nH]c(=O)n3-c3ccccc3)CC2)cc1OCC, the activity change is reported as -6.36% (inactive). With Cc1ccccc1N1CCCN(Cc2nc(-c3ccccn3)no2)CC1 the activity change was -0.56% (inactive). With Cc1ccc(CNC(=O)CCc2c(C)nc3c(c(C)nn3-c3ccccc3)c2C)cc1 the activity change was -26.3% (active). COc1ccc(-c2nc3ccncc3[nH]2)cc1 was tested, and the activity change was -18.1% (inactive) and -33.5% (active). For c1cc(-c2nc3ccncc3[nH]2)ccn1, the activity change was 3.83% (inactive) and 13.8% (inactive). In the case of COc1ccc(Cl)cc1-c1ccc2c(c1)C(=O)N1CCN(C(=O)CSC)C[C@@H]1C(=O)N2, the activity change is reported as -8.89% (inactive). With COc1ccc(-c2onc(C)c2C)cc1S(=O)(=O)NCCc1ccccc1 the activity change was 17.3% (inactive). For CC(C)Cn1c(=O)c(C(=O)NCc2ccc(F)cc2)nc2cccnc21, the activity change was 8.42% (inactive). With O=Cc1cccc(-c2cc(F)cc(F)c2)c1 the activity change was -5.81% (inactive). In the case of O=C(OCCN1CCOCC1)c1cccnc1Nc1cccc(C(F)(F)F)c1, the activity change is reported as -58.6% (active). O=c1cc(-c2cccnc2)oc2c(-c3cccc(CO)c3)nccc12 was tested, and the activity change was -18.5% (inactive). For COc1ccc(-c2cc(C(=O)NCC(F)(F)F)c3c(C4CCCN4)nn(C)c3n2)cc1 (stereo unspecified), the activity change was -2.22% (inactive). In the case of NC(=O)Cn1ccc2cc(OCC3CCN(C(=O)C4CCCC4)CC3)cnc21, the activity change is reported as -2.13% (inactive). In the case of CCN1c2cc(C(=O)NCc3ccccc3C(F)(F)F)ccc2C(=O)N2CCCCCC21 (stereo unspecified), the activity change is reported as -7.94% (inactive). For O=C(NCC1CCCCC1)[C@@H]1CCCN1c1ccnc2ccnn12, the activity change was -2.98% (inactive). In the case of CCOc1cccc2c1OC[C@@H]1CN(CCOC)C(=O)CCN(C(=O)c3ccccc3OC)[C@H]21, the activity change is reported as -8.59% (inactive). With COc1ccc(OCC2CN(Cc3cccc(F)c3)[S+](=O)([O-])c3cccnc3O2)cc1 (stereo unspecified) the activity change was 0.413% (inactive). CN1CC(=O)N(C2CCC2)Cc2c(NCC(C)(C)C)ncnc21 was tested, and the activity change was 15.1% (inactive). With COc1ccc(Nc2cnc3ccc(-c4ccc(OC)nc4)nn23)cc1 the activity change was -13.5% (inactive). For O=C(C1CC1)N1CCC(N2CC(OCC3CC3)C23CCOCC3)CC1 (stereo unspecified), the activity change was -1.99% (inactive). COc1ccc(-c2nn(CC(=O)NC3CCCC3)c3c2cnc2ccc(F)cc23)cc1 was tested, and the activity change was 19.4% (inactive). O=c1cc(N2CCOCC2)oc2c(Nc3cccc(Cl)c3)nccc12 was tested, and the activity change was -31% (active). In the case of O=c1cc(-c2ccccn2)oc2c(-c3ccccc3F)nccc12, the activity change is reported as -14.4% (inactive). In the case of O=C(NCc1ccccc1)c1ccc2nc(-c3ccnc(Cl)c3)oc2c1, the activity change is reported as -0.193% (inactive). For CCn1nc(CNC(=O)C2CCC(=O)N(C3CCCC3)C2)c2ccccc21 (stereo unspecified), the activity change was -2.6% (inactive). COc1ccc2ncc3c(-c4ccc(C)c(C)c4)nn(CC(=O)NC4CCCC4)c3c2c1 was tested, and the activity change was -25.8% (active). In the case of O=C(Nc1cccc(-c2nc3ccccc3o2)c1)c1cccc(Br)c1, the activity change is reported as 18.7% (inactive). CC1=C[C@@H](CNC(C)C)[C@H](C(C)C)C[C@H]1Cc1nnc(-c2ccc(C)cc2)o1 was tested, and the activity change was -3.97% (inactive). With COCCO[C@H]1C(=O)N(C2CCN(C(=O)c3ccsc3)CC2)[C@H]1c1ccncc1 the activity change was 6.99% (inactive). For C=CCCC(CN1CCCC1)Oc1ncc(F)c(N2CCCC2)n1 (stereo unspecified), the activity change was -2.11% (inactive). Cn1nc(C2CCCN(C(=O)NCc3ccccc3)C2)n(Cc2ccccc2)c1=O (stereo unspecified) was tested, and the activity change was -4.56% (inactive). CC(=O)N1CCN(c2ccc3nnc(-c4ccc(C)cn4)n3n2)CC1 was tested, and the activity change was -10.9% (inactive). In the case of Cc1ccccc1Cc1c(C)nc2c(C(=O)N3CCc4c(c(-c5nncn5C)nn4C)C3)cnn2c1C, the activity change is reported as 9.9% (inactive). Cc1ccccc1C(=O)N1CCCC(C(=O)N2CCC(N3CCOC3=O)CC2)C1 (stereo unspecified) was tested, and the activity change was -1.11% (inactive). With O=C(C1CCCN(C(=O)C2CC2)C1)N1CCC(N2CCCC2=O)CC1 (stereo unspecified) the activity change was -0.186% (inactive). CCOc1ccc(CC(=O)NC2CCN(c3cc(-c4ccc(F)cc4)[nH]n3)CC2)cc1OCC was tested, and the activity change was 22.5% (inactive). With Cc1cccc(C(=O)N2CCC3(CC2)CC(c2ccccc2)CN(C)C3)n1 (stereo unspecified) the activity change was -35.9% (active). With C[C@H]1[C@@H]2[C@@H](O)C([C@H](C)C(=O)NC3CCCC3)CC[C@@]2(C)CC[C@@H]1NC(=O)c1ccc(C#N)cc1 (stereo partly specified) the activity change was 8.22% (inactive). In the case of COc1ccccc1-c1cc(-c2cn[nH]c2)c2onc(C)c2n1, the activity change is reported as -25.3% (active). With Cc1cccc(C(=O)NCCC2CCN(C(=O)Nc3ccc(F)cc3F)CC2)c1 the activity change was -7.16% (inactive). With O=C(c1ccccc1)N1CCNc2cnc(Nc3cccc(C(F)(F)F)c3)nc2C1 the activity change was 4.76% (inactive). In the case of CCOC(=O)c1cc(-c2ccc(OC)c(S(=O)(=O)Nc3ccc(OC)cc3OC)c2)on1, the activity change is reported as 1.78% (inactive). With CCOC(=O)c1ccc(NC(=O)CCS(=O)(=O)c2ccc(C)cc2)cc1 the activity change was -30% (active). Cc1ccncc1C(=O)N1CCC(Cn2c(C)cnc2-c2cccnc2)CC1 was tested, and the activity change was 7.69% (inactive). COc1ccccc1NC(=O)C1=C(C)Nc2ncnn2C1c1sccc1C (stereo unspecified) was tested, and the activity change was -0.661% (inactive). Cc1cccc(N2CCN(c3ccc(C(=O)O)cc3NC(=O)c3ccccc3F)CC2C)c1 (stereo unspecified) was tested, and the activity change was -32.2% (active).
